SRC3 TRFRET art: TR-FRET artefact, counter-screen to PPARgamma/SRC-3 agonist assay; PPARgamma/SRC-3 format; active compounds read high; TR-FRET ratio at 8 µM; 99,000 tested, 0.39% active
SRC2 TRFRET art: counter-screen for PPARgamma SRC-2 recruitment agonists: TR-FRET artefact; TR-FRET ratio at 8 µM; AID 1049; 200,000 tested, 0.4% active; active compounds read high
SRC1 TRFRET art: counter-screen for PPARgamma SRC-1 recruitment agonists: TR-FRET artefact; TR-FRET detection artefact counter-screen, emission ratio; active compounds read high; TR-FRET ratio at 8 µM; 99,000 tested, 0.34% active; in the data active means TR-FRET ratio above about 2300
PPARg SRC1 recr: promotes SRC-1 coactivator recruitment by human PPARgamma. PPARgamma-SRC-1 coactivator recruitment biochemical assay. activation, % at 8 µM. 200,000 tested, 0.41% active; in the data active means activation above about 19%
PPARg SRC-2 ag: promotes SRC-2 coactivator recruitment by human PPARgamma | PPARgamma LBD-SRC-2 recruitment, biochemical | activation, % at 8 µM | 200,000 tested, 0.34% active | AID 1032; in the data active means activation above about 22%
PPARg SRC3 recr: PPARgamma-driven SRC-3 recruitment agonism; P37231; biochemical PPARgamma/SRC-3 coactivator recruitment assay; activation, % at 8 µM; 200,000 tested, 0.26% active; AID 731; in the data active means activation above about 23%
PPARg SRC2 conf: human PPARgamma SRC-2 recruitment agonism, confirmation. activation, % at 8 µM. biochemical SRC-2 recruitment by PPARgamma. 790 tested, 52% active. shares compounds with PPARg SRC3 recr; in the data active means activation above about 22%
PPARg SRC1 ag: confirmation of agonists of SRC-1 recruitment by human PPARgamma; shares compounds with PPARg SRC3 recr; PPARgamma–SRC-1 coactivator recruitment biochemical assay; activation, % at 8 µM; 790 tested, 43% active; in the data active means activation above about 20%
PPARg SRC3 ag: confirmation of agonists of SRC-3 recruitment by human PPARgamma; shares compounds with PPARg SRC3 recr; biochemical PPARgamma-SRC-3 coactivator recruitment, agonist mode; activation, % at 8 µM; 790 tested, 29% active; AID 1301; in the data active means activation above about 24%
A number is an active result; n = inactive; x = not tested or not shown. Sampled rows, rich in hits. Any-hit rate of the full collection: about 0.9%. Unless noted, no stated cut-off is given here; in the data, active means TR-FRET ratio above about 2000; inactive means the rest.

SMILES	SRC3 TRFRET art	SRC2 TRFRET art	SRC1 TRFRET art	PPARg SRC1 recr	PPARg SRC-2 ag	PPARg SRC3 recr	PPARg SRC2 conf	PPARg SRC1 ag	PPARg SRC3 ag
CCCCSc1cnn(-c2ccccc2)c(=O)c1SCCCC	x	1992	x	24	28	45	40	24	26
O=C(NCc1cccnc1)C(=O)Nc1ccc([N+](=O)[O-])cc1	n	n	n	n	n	n	x	x	x
COc1ccc(OC)c(C2C(C(=O)c3cc4ccccc4o3)=C(O)C(=O)N2c2cc(C)on2)c1 (stereo not drawn)	x	2296	x	19	22	n	28	21	n
Cc1ccc2cc(C#N)c(SCC(=O)NNC(=O)Cc3ccccc3)nc2c1	n	n	n	n	n	n	x	x	x
O=[N+]([O-])c1ccc(C2Nc3cccc4cccc(c34)N2)cc1	n	n	n	21	n	n	n	n	n
CN(C)CCCN1C(=O)C(O)=C(C(=O)c2cc3ccccc3o2)C1c1ccccc1 (stereo not drawn)	x	3299	x	53.2	72.6	90.0	69.9	49.7	44.6
CCOC(=O)C1=C(C)OC(N)=C(C#N)C1c1cc(C)sc1C (stereo not drawn)	x	n	x	n	n	n	x	x	x
Cc1c(O)c2c3c(cccc3c1O)C(=O)N(c1ccccc1)C2=O	2155	2078	2683	24	22	n	26	n	n
Cc1cc(C)n(CCCN2C(=O)c3cccc4cccc(c34)C2=O)n1	n	n	n	n	n	n	x	x	x
CC1(C)Nc2ccc(O)cc2-c2c1ssc2=S	x	n	x	n	24.6	27.5	n	n	n
Cc1cc(Cl)ccc1NC(=S)NCCC(c1ccccc1)c1ccccc1	x	n	x	n	n	n	x	x	x
Cc1ccc(-n2c(CNC(=O)c3cccs3)nnc2SCC(=O)NO)cc1	n	n	n	n	n	n	x	x	x
O=C(Nc1nc(-c2ccc(S(=O)(=O)N3CCCC3)cc2)cs1)c1cccs1	x	n	x	n	n	n	x	x	x
CSc1c(SCc2ccccc2)cnn(-c2ccccc2)c1=O	2060	n	2714	24	27	n	50	36	33
O=C(c1ccccc1)N1CCSc2sccc2C1=O	2052	2115	2582	n	29	n	39	32	24
CN(C)c1ccc(/C=C/C=C2/SC(=S)N(c3ccccc3)C2=O)cc1	x	n	x	20	n	n	30	21	n
CCN(CC)C(=O)Nc1ccc(Br)cc1	n	n	n	n	n	n	x	x	x
O=C(NCCCCNC(=O)c1ccc(Cl)s1)c1ccc(Cl)s1	x	n	x	n	n	n	x	x	x
CC(C)(C)c1ccc(OCC(=O)Nc2ccc3c4c(cccc24)C(=O)NC3=O)cc1	n	n	n	n	n	33	n	n	n
O=S1(=O)C=C(SCc2ccc(F)cc2)Nc2ccccc21	n	n	n	n	n	n	x	x	x
O=C(NNC(=O)c1ccccc1O)c1ccco1	n	n	n	n	n	n	x	x	x
CCOC(=O)C1(CCCc2ccccc2)CCN(C(=O)C2=C(C)OCCO2)CC1	n	n	n	n	n	n	x	x	x
Cn1c(=S)[nH]c2c(c1=O)C(C)(C)Cc1ccccc1-2	2669	2681	3109	39.7	44.7	24.9	36.6	24.3	24.2
Oc1cc2ccccc2cc1-c1n[nH]c(=S)n1Cc1ccco1	n	n	n	22	n	n	n	n	n
CCCCNC(=O)CSc1nc2ccccc2n1S(=O)(=O)c1ccc(Cl)cc1	n	n	n	n	n	n	x	x	x
COc1ccc(C(=O)Nc2cccc3c2C(=O)NC3=O)cc1S(=O)(=O)N1CCOCC1	x	n	x	21	n	n	n	n	n
Cn1c(=O)cc(SCC(=O)N2CCOCC2)c2ccc(Cl)cc21	x	2895	x	61.1	62.1	82.6	28.6	n	n
Cc1ccc(-c2cc(C(=O)N(C)Cc3cnn(C)c3C)c3cc(Br)ccc3n2)cc1	n	n	n	n	n	n	x	x	x
O=C(CCc1nnc(-c2ccc3c(c2)OCO3)o1)N1CCC(c2ccc(F)cc2)C1 (stereo not drawn)	n	n	n	n	n	n	x	x	x

Screening results: PubChem, The Scripps Research Institute Molecular Screening Center
